Assay results from the supplement of paper PMC10105736.
A number with no mark means an inactive call.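 How the source made its calls: active = MAPPIT score above the 99th percentile of random reference set scores in the same batch; inactive = at or below it.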

Legend:
Assay in all cases: MAPPIT interaction score (arbitrary units); higher = stronger binary interaction signal, active = hit call of the paper
Dhod = settings: MAPPIT configuration: N-N; pair source set: Curagen_high_conf
cindr = settings: MAPPIT configuration: N-N; pair source set: Lit-BM-16
DnaJ-1 = settings: MAPPIT configuration: N-N; pair source set: Lit-BM-16
Cyp1 = settings: pair source set: Lit-BM-16
Dlc90F = settings: MAPPIT configuration: N-N; pair source set: Finley_Y2H
Mtap = settings: MAPPIT configuration: N-N; pair source set: screen_1
Dif = settings: pair source set: Lit-BM-16
CycG = settings: MAPPIT configuration: N-N; pair source set: Finley_Y2H
c-cup = settings: MAPPIT configuration: N-N; pair source set: Finley_Y2H
ix = settings: MAPPIT configuration: N-N; pair source set: Finley_Y2H
Dfd = settings: MAPPIT configuration: N-N; pair source set: Finley_Y2H
Deaf1 = settings: MAPPIT configuration: N-N; pair source set: screen_1
DIP1 = settings: MAPPIT configuration: N-N; pair source set: screen_2
kermit = settings: MAPPIT configuration: N-N; pair source set: Curagen_high_conf
shv = settings: MAPPIT configuration: N-N; pair source set: Curagen_high_conf
Cpr62Ba = settings: pair source set: RRS
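Further: HEK293T cells with Epo stimulation, STAT-responsive firefly luciferase reporter, fold induction versus unstimulated cells divided by the larger fold induction of two negative controls lacking either bait or prey.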

B1: bsk (protein)
chain: MTTAQHQHYTVEVGDTNFTIHSRYINLRPIGSGAQGIVCAAYDTITQQNVAIKKLSRPFQNVTHAKRAYREFKLMKLVNHKNIIGLLNAFTPQRNLEEFQDVYLVMELMDANLCQVIQMDLDHDRMSYLLYQMLCGIKHLHSAGIIHRDLKPSNIVVKADCTLKILDFGLARTAGTTFMMTPYVVTRYYRAPEVILGMGYTENVDIWSVGCIMGEMIRGGVLFPGTDHIDQWNKIIEQLGTPSPSFMQRLQPTVRNYVENRPRYTGYSFDRLFPDGLFPNDNNQNSRRKASDARNLLSKMLVIDPEQRISVDEALKHEYINVWYDAEEVDAPAPEPYDHSVDEREHTVEQWKELIYEEVMDYEAHNTNNRTR
Work on B1 yielded an MAPPIT interaction score (Dhod) of 1.59 and an MAPPIT interaction score (cindr) of 0.0365.

B2: Mlf (protein)
chain: MSLFGALMGDFDDDLGLMNNHMNHTMNAMNMQMRSMNRLMNSFMPDPFMQVSPFDQGFQQNALMERPQMPAMPAMGLFGMPMMPNFNRLLNADIGGNSGASFCQSTVMTMSSGPDGRPQIYQASTSTKTGPGGVRETRRTVQDSRTGVKKMAIGHHIGERAHIIEKEQDMRSGQLEERQEFINLEEGEAEQFDREFTSRASRGAVQSRHHAGGMQAIMPARPAAHTSTLTIEPVEDDDDDDDDCVIQEQQPVRSSAGRHYSSAPTAPQNSGNIATAAAPTPTSSPTTYDTSNGNNNNYVSSRRSYLRNGHGHSLATPRRPLRTPPSSPLATVSTSPSIHPHPYAANPRRQQRAVKHFHTEDEAASSYKAVKRGKKK
In the case of B2, the MAPPIT interaction score (DnaJ-1) is reported as -0.321.

B3: Eno (protein)
chain: MSWTASVFLRTSTTSMKFLRLRWPLPRIPQNKSANVAPRFRSKSAVSQLSSGFKFVQIRKSTCDSNEMTIKAIKARQIYDSRGNPTVEVDLTTELGLFRAAVPSGASTGVHEALELRDNDKANYHGKSVLKAVGHVNDTLGPELIKANLDVVDQASIDNFMIKLDGTENKSKFGANAILGVSLAVAKAGAAKKGVPLYKHIADLAGNKEIILPVPAFNVINGGSHAGNKLAMQEFMILPTGATSFTEAMKMGSEVYHHLKNVIKAKFGLDATAVGDEGGFAPNIQSNKEALNLISDAIAKAGYTGKIEIGMDVAASEFYKDGQYDLDFKNEKSDKSQWLPADKLANLYQEFIKDFPIVSIEDPFDQDHWEAWSNLTGCTDIQIVGDDLTVTNPKRIATAVEKKACNCLLLKVNQIGTVTESIAAHLLAKKNGWGTMVSHRSGETEDSFIGDLVVGLSTGQIKTGAPCRSERLAKYNQILRIEEEIGAGVKFAGKSFRKPQ
Binder B3 has an MAPPIT interaction score (Cyp1; MAPPIT configuration: N-C) of 0.69 and an MAPPIT interaction score (Cyp1; MAPPIT configuration: N-N) of -0.102.

B4: Mtap (protein)
chain: MITIKCKDTNLDPLPVKIGIIGGSGLDDPDILEQRQERVVETPYGEPSDALIEGEINGVQCVLLARHGRKHDIMPSNVNYRANIWALRDVGCTHLIVSTACGSLREEIKPGNLVVPHDFIDRTTKRLQTFYDGKAQSPRGVCHLPMFPAFSERTRNILLQAAKELEIPAHDKATIVTIEGPRFSSRSESHMFRQWGGDLINMTTCPEVVLAKEAGLLYGSVAIATDYDCWRMGCEGVNVQDVLRTFAENVIKVKKILVNAVGRIAKEDWSEDILNAKQCVCNNTMSGAM
For B4, the MAPPIT interaction score (Dlc90F) was 0.638 and the MAPPIT interaction score (Mtap) was 5.81 (active).

B5: Rel (protein)
chain: MNMNQYYDLDNGKNVMFMNDASSTSGYSSSTSPNSTNRSFSPAHSPKTMELQTDFANLNLPGGNSPHQPPMANSPYQNQLLNNGGICQLGATNLINSTGVSFGVANVTSFGNMYMDHQYFVPAPATVPPSQNFGYHQNGLASDGDIKHVPQLRIVEQPVEKFRFRYKSEMHGTHGSLNGANSKRTPKTFPEVTLCNYDGPAVIRCSLFQTNLDSPHSHQLVVRKDDRDVCDPHDLHVSKERGYVAQFINMGIIHTAKKYIFEELCKKKQDRLVFQMNRRELSHKQLQELHQETEREAKDMNLNQVRLCFEAFKIEDNGAWVPLAPPVYSNAINNRKSAQTGELRIVRLSKPTGGVMGNDELILLVEKVSKKNIKVRFFEEDEDGETVWEAYAKFRESDVHHQYAIVCQTPPYKDKDVDREVNVYIELIRPSDDERSFPALPFRYKPRSVIVSRKRRRTGSSANSSSSGTESSNNSLDLPKTLGLAQPPNGLPNLSQHDQTISEEFGREKHLNEFIASEDFRKLIEHNSSDLEKICQLDMGELQHDGHNRAEVPSHRNRTIKCLDDLFEIYKQDRISPIKISHHKVEKWFIEHALNNYNRDTLLHEVISHKKDKLKLAIQTIQVMNYFNLKDVVNSTLNADGDSALHVACQQDRAHYIRPLLGMGCNPNLKNNAGNTPLHVAVKEEHLSCVESFLNGVPTVQLDLSLTNDDGLTPLHMAIRQNKYDVAKKLISYDRTSISVANTMDGNNALHMAVLEQSVELLVLILDAQNENLTDILQAQNAAGHTPLELAERKANDRVVQLLKNVYPEKGELAMTWIPCKVKEEIDSSSDESSDAGQLEIKSEEMDIETKDEDSVELDLSSGPRRQKDESSRDTEMDNNKLQLLLKNKFIYDRLCSLLNQPLGHGSDPQDRKWMQLARQTHLKQFAFIWLGAEDLLDHVKRKGASVEFSTFARALQAVDPQAYALLVNPT
With B5 the MAPPIT interaction score (Dif; MAPPIT configuration: N-C) was 3.09 and the MAPPIT interaction score (Dif; MAPPIT configuration: N-N) was 1.57.

B6: Aladin (protein)
chain: MAALSNLKQCPPFSTLPDLALRHNHIPELERYPQINLNSELLANPAGQRYYGGQSFVSVNEGVLKRIARSFFNGGFWKTLEEARSPETREQAPLIAQAGDLIAQFLGLATGLRILPHTQQLSAERIAQFVETRDWLNSDVRYLAWNQHFFCLAVAGVDDVVRIYTKSSSATTATVLKSPSQTQITCMAWRPLCASEIVIGCRQGLCFWEVDSTLHLGRTNAPSEIFKYPNNLPITSMQWNKDGTQLATASIGDRSIIIWQPDTGMMQPLKRLGPPGSLLKWSPDNDWLFAATVDRVFRVWNCHQQWTTERWVCGPGGYVQTACWSPCGRFLLFVSSAEPILYRLQFVQQSLLSSSADEKEILPIADLNACSIDANRTLVGGPAQQLAWDPHGNYLVVTFKATNCIAVFRTFIQKFDLQISAAYYLSGETAAEHPSFICFQPLYEDNDRSVLTIAWSSGRIQYYAFD
In the case of B6, the MAPPIT interaction score (CycG) is reported as -0.0444.

B7: mldr (protein)
chain: MYNLRLLRNLLPIAGHAHPRWLASQHKRRPQPGSLPADRLDQLRSDLFERRHELSGAEWTEVRRSLVDGYKHINGHNVDAVILGVCSAPNQLSLAKSYVEFLRSRGSKPNAATLGRLLRVYNAAYHERPLSEAEQSEILQICRSLQAEHETLDASSCENVIHGLVATSGDDWQRGLPLLEMMKVTSTPSVAAYSALAEKAFSVATPEQELAWRLLEEMATARKPPKCEVYLALLNRLANETAQLPAQLSLLLQFLERHEILVSQRVAIRLQELSSQVPQLLHTRTTHLGGLGKCQSCQQHLQPVAISDEEFRQLSECFLERVLIRRDVFQRSTPEEVARFKKFVEKTAPYDCVIDGLNVAYSTGTKKTPQQLAKLVATVVRHFREQDKRVLVLGREHMRNWSKQAMHYVHCNASLFLTSNLSHDDPFLLYATLRSGQETDFFSRDLMRSHAFHLGTELKPIFRRWQQEHQFSLVTQTQTGQIIVKEPVRHRLCAHQVADTWHVPYCAQYTPHPTDSFEVPANWLCIQMKEQTIPATKTKTKTTR
Binder B7 has an MAPPIT interaction score (CycG) of -0.0303, an MAPPIT interaction score (c-cup) of -0.00733 and an MAPPIT interaction score (ix) of 0.483.

B8: eIF3i (protein)
chain: MRPLMLQGHERSITQIKYNREGDLLFSCSKDQKPNVWYSLNGERLGTYDGHQGAVWCLDVDWESRKLITGAGDMTAKIWDVEYGTVIASIPTKSSVRTSNFSFSGNQAAYSTDKAMGQSCELFLIDVRNADSSLSEQEPTLRIPMTESKITSMLWGPLDETIITGHDNGNIAIWDIRKGQKVVDSGTDHSAGINDMQLSKDGTMFVTASKDTTAKLFDSESLMCLKTYKTERPVNSAAISPIMDHVVLGGGQDAMEVTTTSTKAGKFDSRFFHLIYEEEFARLKGHFGPINSLAFHPDGKSYASGGEDGFVRVQTFDSTYFENIFE
Work on B8 yielded an MAPPIT interaction score (Dfd) of 0.00823.

B9: Clamp (protein)
chain: MEDLTKNIIFTNAINGQPATIQYQTADGTILKQPKIEGQKTEQQPTFYYTTNGNGGTVNLAQLATTDDNKTCYIAQPVGGYNYALVNGMPLNQGAALGIATVDAQGRIQIVNQNKPIAANTISNISFKCDVCSDMFPHLALLNAHKRMHTDGEQQQQQQHNAQAGGDSIAVVSAQGLVQAQNIIGNGQMGQIQIVSSDTLEPVQQSVMQQQQHESKASKCINCGSSMLQQSKRKGPKQVRCESCMQAEQTAQQQQQLFVAQDGQMAHPVQIISTTPQAQAQLQQIVAAQTGGTTPKREASSGSGHHPVKKRNSQQMTKCQKCNGSGVVLVGQHSHASHSGVGGSVKQSVTVKTENPSKPFSCNICGGLFSRYSSLWSHKKLHSGEKNYKCSICGLAFAKAVYLKNHARIHTGEKPYKCQTCGMQFSQSPHLKNHERTHSGERPYVCGVCDKGFARHATLWNHRRIHTGEKPYKCEICGSAFSQAAHLKNHAKVHSGEKPYKCEICSAAFADRFALKRHRGIHQKYGQTAPRQTSSDGMIVHKQEIPDMEDEAQQEVIIGGL
B9 was tested, and the MAPPIT interaction score (Deaf1) was 0.235.

B10: Mob4 (protein)
chain: MKMADGSTILRRNRPGTKSKDFCRWPDEPLEEMDSTLAVQQYIQQLIKRDPSNVELILTMPEAQDEGVWKYEHLRQFCMELNGLAVRLQKECSPSTCTQMTATDQWIFLCAAHKTPKECPAIDYTRHTLDGAACLLNSNKYFPSRVSIKESSVTKLGSVCRRVYRIFSHAYFHHRRIFDEFEAETYLCHRFTHFVTKYNLMSKENLIVPINVGENAAPGESEA
Work on B10 yielded an MAPPIT interaction score (DIP1) of 0.606, an MAPPIT interaction score (kermit) of 0.744 and an MAPPIT interaction score (shv) of 0.755.

B11: Rad60 (protein)
chain: MSDDDCDIFSAARKRIPEIALPKNPYNLGNDSFSKEVDYDFIEDLPKKSTKTGKRKNPAATRKNPPKSQDDASPPKQAEHKAVEPEEDMRTERSLSPVSLLILEMEKKNGQQSDVEKHAKENDVGPVARRTRSSLNRSEMAPPPVSPTVEVPTQTKPKKRGQKKRTSLTTTTSNSASMEVSLPSIVGQNNEHISRRWTLAEVAARSKVVDSIDLVSAVAPRVEGFVNLDSEDEGEKEAPPVVEEENIFDNDNPTIEVALSWLGEIQIYKLRQHQKFKHLFKELASRNGIDENDITVDMYYNFVGPEDTPHSIGLKSFHTLTGHPTKSHNNNNVAAKIDYNPEALCRKPKKFQVKVQADKWKHPLVIPMKKTDNFKIIFIKCAEELNCDPRTIKLFFDGDLLDPNDTPNNQDMEGNEVIDLKIKA
Work on B11 yielded an MAPPIT interaction score (Cpr62Ba; MAPPIT configuration: N-C) of -0.181 and an MAPPIT interaction score (Cpr62Ba; MAPPIT configuration: N-N) of 1.45.
